Test results: PubChem BioAssay (Tox21)
Records with an inconclusive call do not appear. Active and inactive are the calls of the source. Calls follow the shape of the full dose curve.

target: Thyrotropin receptor (Homo sapiens) (UniProt P16473); experiment: qHTS assay to identify small molecule agonists of the thyroid stimulating hormone receptor (TSHR) signaling pathway (AID 1224843); conditions: TSHR-HEK293 cells, cAMP HTRF, agonist mode, 30 min; series mostly up to 92.4 µM; activation: at the top concentration; also: nearly all actives have a fitted effect of over 45% in size
Sequence (P16473 whole entry, looked up): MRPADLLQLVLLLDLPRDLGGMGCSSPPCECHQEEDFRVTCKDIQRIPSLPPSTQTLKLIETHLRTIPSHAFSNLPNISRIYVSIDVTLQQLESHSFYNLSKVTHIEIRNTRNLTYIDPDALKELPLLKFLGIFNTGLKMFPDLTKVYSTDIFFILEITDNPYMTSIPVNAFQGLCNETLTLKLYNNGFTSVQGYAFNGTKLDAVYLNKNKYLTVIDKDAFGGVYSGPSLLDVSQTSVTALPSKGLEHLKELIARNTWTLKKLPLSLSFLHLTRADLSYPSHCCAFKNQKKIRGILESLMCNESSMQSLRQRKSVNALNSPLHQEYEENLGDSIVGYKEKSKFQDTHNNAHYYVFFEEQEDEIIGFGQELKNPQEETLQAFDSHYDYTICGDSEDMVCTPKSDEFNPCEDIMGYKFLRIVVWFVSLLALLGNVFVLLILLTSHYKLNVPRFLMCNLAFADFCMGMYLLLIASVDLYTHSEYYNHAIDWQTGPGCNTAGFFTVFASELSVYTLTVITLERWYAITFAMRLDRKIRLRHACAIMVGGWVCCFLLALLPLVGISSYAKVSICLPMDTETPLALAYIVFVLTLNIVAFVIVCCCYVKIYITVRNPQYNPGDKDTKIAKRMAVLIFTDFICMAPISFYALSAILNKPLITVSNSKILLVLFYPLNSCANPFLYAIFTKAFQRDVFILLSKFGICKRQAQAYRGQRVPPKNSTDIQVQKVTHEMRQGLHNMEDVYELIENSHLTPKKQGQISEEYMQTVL
Method in brief: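 Cell line HEK293 with TSHR; density 800/well. Exposure 30 min RT. Readout HTRF cAMP (cAMP-d2/anti-cAMP-cryptate), 1 h RT before reading.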
% is scaled to controls: 0 for no effect and ±100 for the full control effect.

Q: Which “activation” value does the source give for `Oc1c(I)cc(I)c2cccnc12` here?
A: Its value is 2.24% [at 42.5 µM] (inactive).

Q: With `CN1CCCC(n2nc(Cc3ccc(Cl)cc3)c3ccccc3c2=O)CC1` (configuration not stated) as the compound, how does the “activation” value read?
A: Its value is -1.81% [at 42.5 µM] (inactive).

Q: With `CCC=CC#N` as the compound, how does the “activation” value read?
A: The value was -0.136% (inactive).

Q: For `CCCCCCC(C)(C)C(=O)O`, which “activation” value is on record?
A: Its value is -8.32% (inactive).

Q: For `O=C1c2ccccc2C(=O)c2c(O)c(O)cc(O)c21`, which “activation” value is on record?
A: The value was -1.18% (inactive).

Q: For `CC1CC(OC(=O)C(O)c2ccccc2)CC(C)(C)N1C` (configuration not stated), which “activation” value is on record?
A: Its value is -3.34% [at 42.5 µM] (inactive).

Q: With `CCOC(C)=O` as the compound, how does the “activation” value read?
A: Its value is 0.931% (inactive).

Q: For `CCCCC(CC)COP(=O)(O)O` (configuration not stated), which “activation” value is on record?
A: Its value is -3.02% (inactive).

Q: For `CC(CCC(=O)O)C(=O)O` (configuration not stated), which “activation” value is on record?
A: The value was -2.93% (inactive).

Q: For `CCC(C)COC(=O)CC(C)C` (configuration not stated), which “activation” value is on record?
A: Its value is 14.2% (inactive).

Q: For `Cc1ccco1`, which “activation” value is on record?
A: The value was 0.417% (inactive).

Q: Which “activation” value does the source give for `CCOC(=O)/C=C/C(=O)OCC` here?
A: The value was -4.38% (inactive).

Q: With `O=c1[nH]c2ccc(Cl)cc2o1` as the compound, how does the “activation” value read?
A: The value was 0.409% (inactive).

Q: Which “activation” value does the source give for `CCC(C)COC(C)=O` (configuration not stated) here?
A: Its value is -19.4% (inactive).

Q: For `N#[N+]c1ccc2c(S(=O)(=O)[O-])cccc2c1O`, which “activation” value is on record?
A: The value was -0.696% (inactive).

Q: For `Oc1cccc(Nc2ccccc2)c1`, which “activation” value is on record?
A: Its value is -14.4% (inactive).

Q: With `CC(=O)OCC(=O)NCCCOc1cccc(CN2CCCCC2)c1` as the compound, how does the “activation” value read?
A: The value was 2.99% [at 42.5 µM] (inactive).

Q: Which “activation” value does the source give for `CCCCCC[C@@H](O)C/C=C\CCCCCCCC(=O)O` here?
A: The value was -8.27% (inactive).

Q: For `NCCNCCO`, which “activation” value is on record?
A: Its value is -1.03% (inactive).

Q: With `Cc1ccc2c(Br)cc(Br)c(O)c2n1` as the compound, how does the “activation” value read?
A: Its value is -0.448% [at 42.5 µM] (inactive).

Q: Which “activation” value does the source give for `O=C(O)C[C@H](NC(=O)OCc1ccccc1)C(=O)O` here?
A: The value was -0.177% (inactive).

Q: With `O=C(Nc1cccc2c(=O)cc(-c3nn[nH]n3)oc12)c1ccc(OCCCCc2ccccc2)cc1` as the compound, how does the “activation” value read?
A: The value was 12.5% [at 42.5 µM] (inactive).

Q: Which “activation” value does the source give for `Cc1ccc(C(C)(C)O)cc1` here?
A: The value was 0.896% (inactive).

test system: not listed separately; experiment: qHTS assay to identify small molecule agonists of the hypoxia (HIF-1) signaling pathway - cell viability counter screen (AID 1224844); conditions: HRE-bla ME-180 viability, CellTiter-Glo luminescence, 17 h; series mostly up to 76.8 µM; activity change, negative = cytotoxicity: at the top concentration; also: nearly all actives have a fitted effect of over 50% in size; also: potency is read from the fitted curve at half-maximal effect
Method in brief: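 ME-180 HRE-bla cells, 2,000/well, 0.5% dialyzed FBS; 5 hr settle, 17 hr compound at 37C/5% CO2; CCF4-AM reporter read first, then CellTiter-Glo luminescence after 30 min RT.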

Q: Which “activity change, negative = cytotoxicity” value does the source give for `C=C(C)[C@@H]1CCC2=CCC[C@@H](C)[C@]2(C)C1` here?
A: Its value is -2.62% (inactive).

Q: For `Oc1c(I)cc(I)c2cccnc12`, which “activity change, negative = cytotoxicity” value is on record?
A: The value was 3.26% [at 35.3 µM] (inactive).

Q: With `CCC1NC(=O)c2cc(S(N)(=O)=O)c(Cl)cc2N1` (configuration not stated) as the compound, how does the “activity change, negative = cytotoxicity” value read?
A: The value was -0.0588% [at 35.3 µM] (inactive).

Q: For `C1COC1`, which “activity change, negative = cytotoxicity” value is on record?
A: Its value is 0.0448% (inactive).

Q: Which “activity change, negative = cytotoxicity” value does the source give for `CCCCCCC(C)(C)C(=O)O` here?
A: Its value is 5.95% (inactive).

Q: Which “activity change, negative = cytotoxicity” value does the source give for `O=C1c2ccccc2C(=O)c2c(O)c(O)cc(O)c21` here?
A: The value was 12.4% (inactive).

Q: With `CC1CC(OC(=O)C(O)c2ccccc2)CC(C)(C)N1C` (configuration not stated) as the compound, how does the “activity change, negative = cytotoxicity” value read?
A: Its value is 0.291% [at 35.3 µM] (inactive).

Q: With `CCOC(C)=O` as the compound, how does the “activity change, negative = cytotoxicity” value read?
A: The value was 0.459% (inactive).

Q: For `CCCCC(CC)COP(=O)(O)O` (configuration not stated), which Potency is on record?
A: The Potency was 12.5 µM (active).

Q: Which “activity change, negative = cytotoxicity” value does the source give for `CC(CCC(=O)O)C(=O)O` (configuration not stated) here?
A: Its value is 0.785% (inactive).

Q: With `CCC(C)COC(=O)CC(C)C` (configuration not stated) as the compound, how does the Potency read?
A: The Potency was 19.5 µM (active).

Q: Which “activity change, negative = cytotoxicity” value does the source give for `CCCCN(CCCC)C(C(N)=O)c1ccc(OC)cc1` (configuration not stated) here?
A: The value was 0.0657% [at 35.3 µM] (inactive).

Q: Which “activity change, negative = cytotoxicity” value does the source give for `CCCCCC[C@@H](O)C/C=C\CCCCCCCC(=O)OCC(O)CO` (some centres not stated) here?
A: The value was -13% (inactive).

Q: For `CCOC(=O)/C=C/C(=O)OCC`, which “activity change, negative = cytotoxicity” value is on record?
A: Its value is 8.58% (inactive).

Q: With `O=c1[nH]c2ccc(Cl)cc2o1` as the compound, how does the “activity change, negative = cytotoxicity” value read?
A: The value was -9.12% (inactive).

Q: With `O=C1Cc2cc(Cl)ccc2N1` as the compound, how does the “activity change, negative = cytotoxicity” value read?
A: The value was 0.0266% [at 35.3 µM] (inactive).

Q: Which “activity change, negative = cytotoxicity” value does the source give for `CCC(C)COC(C)=O` (configuration not stated) here?
A: Its value is 1.45% (inactive).

Q: With `Nc1nnc(-c2ccc([N+](=O)[O-])o2)o1` as the compound, how does the “activity change, negative = cytotoxicity” value read?
A: The value was 13.1% (inactive).

Q: Which “activity change, negative = cytotoxicity” value does the source give for `N#[N+]c1ccc2c(S(=O)(=O)[O-])cccc2c1O` here?
A: The value was -21.4% (inactive).

Q: Which “activity change, negative = cytotoxicity” value does the source give for `Cc1cc(O)c(C)c(C)c1O` here?
A: The value was 8.4% [at 35.3 µM] (inactive).

Q: With `Oc1cccc(Nc2ccccc2)c1` as the compound, how does the “activity change, negative = cytotoxicity” value read?
A: The value was 5.63% (inactive).

Q: For `CC(=O)OCC(=O)NCCCOc1cccc(CN2CCCCC2)c1`, which “activity change, negative = cytotoxicity” value is on record?
A: Its value is 9.41% [at 35.3 µM] (inactive).

Q: With `CC(=O)Nc1ccc(C)cc1C` as the compound, how does the “activity change, negative = cytotoxicity” value read?
A: Its value is 5.78% (inactive).

Q: With `COC(=O)c1nc(Cl)c(Cl)nc1N` as the compound, how does the Potency read?
A: The Potency was 13.4 µM (active).

Q: With `CCCCCC[C@@H](O)C/C=C\CCCCCCCC(=O)O` as the compound, how does the “activity change, negative = cytotoxicity” value read?
A: Its value is -1.99% (inactive).

Q: Which “activity change, negative = cytotoxicity” value does the source give for `NCCNCCO` here?
A: Its value is 0.308% (inactive).

Q: With `O=C(O)C[C@H](NC(=O)OCc1ccccc1)C(=O)O` as the compound, how does the “activity change, negative = cytotoxicity” value read?
A: Its value is -0.509% (inactive).

Q: Which “activity change, negative = cytotoxicity” value does the source give for `CC[N+](CC)(CCNC(=O)C(=O)NCC[N+](CC)(CC)Cc1ccccc1Cl)Cc1ccccc1Cl` here?
A: The value was 3.37% [at 35.3 µM] (inactive).

Q: Which “activity change, negative = cytotoxicity” value does the source give for `Cc1ccc(C(C)(C)O)cc1` here?
A: Its value is 3.01% (inactive).
